This is an account of results in the supplement of paper PMC7411054.

Conditions in all cases: treatment time: 24 h
The subject of assay [1] is WPMY1-TP53BP1-CLTA. The assay is described as follows: lowest phenotypically active concentration; higher = less potent. An outline of the steps:
(§1)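 Four wells per concentration (0.3, 1, 3 or 9 µM) were treated for 24 h in each of fifteen gene-edited reporter lines from A549, HepG2 and WPMY1 cells, then imaged live. After normalising live-cell features to solvent control wells, deviation was defined as ≥3 of 4 wells lying past the 95th percentile of control Euclidean distances. Reproducibility was defined as a median replicate Pearson correlation above the 95th percentile of non-replicates. Both had to hold for phenotypic activity.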

For assay [2], the system named is A549-ACTB-RAB5A. The assay is described as follows: phenotypically active (imaging signature differs from DMSO and reproducible) at any of 0.3-9 uM (binary (1 = active, 0 = inactive)); higher = active. An outline of the steps:
as §1

Assay [3] concerns A549-CANX-COX4. Described as above. An outline of the steps:
as §1

The subject of assay [4] is A549-GM130-SQSTM1. The assay is described as above. An outline of the steps:
as §1

The test system of assay [5] is A549-TP53BP1-CLTA. Described as above. An outline of the steps:
as §1

The test system of assay [6] is A549-TUBA1B-RELA. Described as above. An outline of the steps:
as §1

The test system of assay [7] is HepG2-ACTB-RAB5A. The assay is described as above. An outline of the steps: as §1
Assay [8] concerns HepG2-CANX-COX4. The assay is described as above. An outline of the steps: as §1
In assay [9] the test system is HepG2-GM130-SQSTM1. The assay is described as above. An outline of the steps: as §1
The subject of assay [10] is HepG2-TP53BP1-CLTA. The description is as above. An outline of the steps:
as §1

The test system of assay [11] is HepG2-TUBA1B-RELA. The description is as above. An outline of the steps: as §1
In assay [12] the test system is WPMY1-ACTB-RAB5A. The description is as above. An outline of the steps:
as §1

For assay [13], the system named is WPMY1-CANX-COX4. Described as above. An outline of the steps: as §1
Assay [14] has as its system WPMY1-GM130-SQSTM1. Described as above. An outline of the steps: as §1
For assay [15], the system named is WPMY1-TP53BP1-CLTA. The description is as above. An outline of the steps: as §1
Assay [16] relates to WPMY1-TUBA1B-RELA. The description is as above. An outline of the steps:
as §1

Structures are written as SMILES. Counter-ions that a name gives are not always drawn.

In the case of `CS(=O)(=O)c1ccc(-c2nnc(/C=C/c3nnc(-c4ccc(C#N)cc4)o3)n2-c2ccccc2Cl)nc1`, the “lowest phenotypically active concentration” value in assay [1] was found to be 9 µM. Further, the phenotypically active in [2], in assay [3], in assay [4], in assay [5], in assay [6] and in assay [7] was 0 (inactive) throughout. Also, the phenotypically active in [8], in assay [9], in assay [10], in assay [11], in assay [12] and in assay [13] was 0 (inactive) throughout. For the same compound, the values for the phenotypically active in assay [14], in [15] and in assay [16] were 0 (inactive), 1 (active) and 0 (inactive), respectively.

With `O=c1cc(-c2ccc(O)cc2)oc2c(C3O[C@H](CO)[C@@H](O)[C@H](O)[C@H]3O)c(O)cc(O)c12` (some centres not stated) [Vitexin], the phenotypically active in assay [3], in assay [5], in assay [7], in assay [8], in [9] and in [10] was 0 (inactive) throughout. Moreover, the phenotypically active in assay [11], in assay [12], in assay [13], in assay [14], in assay [15] and in assay [16] was 0 (inactive) in each case.

As for `C/C(=C/C(=O)Nc1ccccc1C(=O)O)c1ccc2ccccc2c1`, the phenotypically active in [3], in assay [5], in assay [7], in assay [8], in assay [9] and in [10] was 0 (inactive) each time. In addition, the phenotypically active in assay [11], in [12], in assay [13], in assay [14], in assay [15] and in [16] was 0 (inactive) throughout.

On to `CCCCCCCCCCCCc1ccc(S(=O)(=O)Nc2nncs2)cc1`, for which the phenotypically active in assay [3], in [5], in assay [7], in assay [8], in assay [9] and in assay [10] was 0 (inactive) throughout. In addition, the phenotypically active in [11], in assay [12], in assay [13], in assay [14], in [15] and in assay [16] was 0 (inactive) in each case.

In the case of `C=C[C@H]1CN2CC[C@H]1C[C@@H]2[C@@H](O)c1ccnc2ccc(OC)cc12` [Quinidine hydrochloride monohydrate], the phenotypically active in [2], in [3], in assay [4], in assay [6], in assay [7] and in [8] was 0 (inactive) throughout. Moreover, the phenotypically active in [9], in assay [11], in [12], in [13], in assay [14] and in [16] was 0 (inactive) throughout.

Turning to `CN(CCOc1ccc(NS(C)(=O)=O)cc1)CCc1ccc(NS(C)(=O)=O)cc1` [dofetilide], the phenotypically active in [2], in assay [3], in assay [4], in [6], in assay [7] and in assay [8] was 0 (inactive) throughout. For the same compound, the phenotypically active in assay [9], in assay [11], in assay [12], in assay [13], in [14] and in assay [16] was 0 (inactive) each time.

For the compound `C[C@H]1O[C@H](O[C@H]2[C@H](O)[C@@H](O)[C@@H](O[C@H]3[C@H](O)[C@@H](O)[C@H](O)O[C@@H]3CO)O[C@@H]2CO)[C@H](O)[C@@H](O)[C@@H]1N[C@H]1C=C(CO)[C@@H](O)[C@H](O)[C@H]1O` [Acarbose], the phenotypically active in [3], in assay [5], in [7], in assay [8], in assay [9] and in [10] was 0 (inactive) throughout. Further, the phenotypically active in assay [11], in [12], in assay [13], in [14], in [15] and in [16] was 0 (inactive) each time.

As for `Cc1ccc(NC(=O)c2ccc(CN3CCN(C)CC3)cc2)cc1Nc1nccc(-c2cccnc2)n1` [Imatinib mesylate], the phenotypically active in [3], in assay [4], in assay [7], in [8], in [11] and in assay [12] was 1 (active) each time. Also, the phenotypically active in [13], in assay [14] and in [16] was 1 (active) each time.
